Assay [1] is described as follows: Her2 expression decrease, cell viability multiplex – SKBR3 breast tumor cells, AlphaScreen, ATP viability, primary screen (AID 461;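 active = Her2 level under about 52% in both replicate screens, with viability over 70% of control, limit read from the data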;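 for Her2 level: lower value means less Her2 protein in the cells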;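 for viability: percent of carrier control wells set as 100% viability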). Particulars: SKBR3 Her2 protein level, 18-24 h, measured here: SKBR3 viability, ATP luminescence, at 10 µM.
Assay [2] has as its target Receptor tyrosine-protein kinase erbB-2 (Homo sapiens) (UniProt P04626). Described as above. Conditions: 18-24 h, at 10 µM, stronger effect = lower value.
Assay [3] can be described thus: reduced viability of SK-BR-3 breast cancer cells – cell-based, 24 h, human, pilot screen (AID 572;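 active = viability at or below 10% of carrier control in both of two separate runs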;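 note: compound exposure lasted between 18 and 24 h rather than exactly 24 h; 100% = carrier-treated control wells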). Conditions: SK-BR-3 viability, CellTiter-Glo luminescence, at 10 µM, stronger effect = lower value. In general terms: In ATP-based viability assays light output follows the ATP content of the culture.
The nature of assay [4]: HUVEC growth inhibition – cell-based, human, primary screen (AID 575;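 active = viability at or below 30% in both replicate assays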;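 note: 100% = median of untreated cell wells with 0.1% DMSO on each plate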). Particulars: HUVEC proliferation, CellTiter-Glo luminescence, 72 h; at 10 µM; stronger effect = lower value.
Assay [5] can be described thus: H69AR cell proliferation blockers – human, duplicate replicates, primary screen (AID 580;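 active = viability at or under a set limit in both replicates, limit being median viability minus 3 SD, cut at about 48% in these data, passing the limit was not always enough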;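 note: 100% = mean luminescence of untreated wells and 0% = no signal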). Conditions: H69AR lung tumor cells viability, ATP luminescence, 72 h; at 10 µM; stronger effect = lower value.
Assay [6] can be described thus: MRP1 drug-resistance reversers in H69AR cells – cell-based, doxorubicin co-treatment, pilot screen (AID 601;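 active = viability loss from added drug above about 55%, and viability with drug at most 40%, in both replicates, limit read from the data, passing the limit was not always enough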). Conditions: CellTiter-Glo, 72 h, at 10 µM; for differential viability (reversal): stronger effect = higher value.
The nature of assay [7]: yeast transport mutant growth inhibition pilot in 384-well plates, post-Golgi transport modulator project (AID 636; in the data active = inhibition above about 31%). Particulars: absorbance 615 nm, about 18 h, stronger effect = higher value.
Assay [8] in a line: growth suppression of yeast trafficking mutant, preliminary HTS, modulators of trafficking downstream of Golgi apparatus project, 1536-format plate, OD 615 nm (AID 637; in the data active = inhibition above about 30%). Particulars: yeast transport mutant growth, absorbance 615 nm, 18 h; stronger effect = higher value.
The nature of assay [9]: S. cerevisiae growth inhibition in permissive medium (OD615), pilot counter-assay for S. cerevisiae lifespan shortening project, permissive growth control (AID 705;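 active = growth inhibition above 25% in both replicates, a cutoff set 3 SD above the mean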). Conditions: OD615, 24 h, at 10 µM, stronger effect = higher value.
Assay [10] can be described thus: S. cerevisiae growth inhibition in restrictive medium, OD615, pilot screen, restrictive growth control, yeast lifespan reduction project (AID 706;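 active = growth inhibition above a set limit, 3 SD over mean compound inhibition, in both replicates, cut at about 43% in these data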;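 note: modified DeaD lifespan yeast strain shifted to restrictive glucose medium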). Particulars: OD615, 48 h, at 10 µM, stronger effect = higher value.
Assay [11] in a line: doxorubicin toxicity protection in MRP-1 cells – H69AR cells, CellTiter-Glo, duplicate, MRP-1 activator project, pilot screen (AID 807).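 Note: compound pretreatment 18-22 h then 72 h combined with doxorubicin; 0% = doxorubicin alone and 100% = vehicle without doxorubicin.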 Conditions: H69AR viability with doxorubicin, CellTiter-Glo luminescence; at 10 µM; stronger effect = higher value.
A short description of assay [12]: viability of HCT116 without oncogenic beta-catenin – human colon tumor cells, pilot screen (AID 823;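 active = cell viability at or below a set limit in both duplicate runs, the limit being the all-compound median minus 4 SD, cut at about 23% in these data, passing the limit was not always enough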;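 note: 0% = wells killed by 20 µM Hyamine and 100% = untreated DMSO cell wells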). Conditions: HCT116 beta-catenin knockout viability, CellTiter-Glo, 60 h; at 10 µM; stronger effect = lower value.
Assay [13] is described as follows: viability of PTEN-null HCT116 cells – cell-based, HCT116 clonal line, CellTiter-Glo, pilot screen (AID 824;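 active = viability at or below 27.92% in each of two runs, the all-compound median minus 4 SD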;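 note: 0% = 20 µM Hyamine control and 100% = vehicle cell control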). Particulars: HCT116 PTEN-deleted viability, 60 h, at 10 µM, stronger effect = lower value.
Assay [14] in a line: RAM pathway blockade in budding yeast – dse1pr::URA3 reporter, 5-FOA selection, pilot screen (AID 869;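 active = inhibition over a set limit, the all-compound mean plus 3 SD, in both replicate runs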;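 note: 0% = DMSO wells with no growth and 100% = 10 µM 1-NA-PP1 with full growth; RAM network block rescues cells from 5-FOA so hits raise OD615 growth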). Particulars: S. cerevisiae dse1pr::URA3 5-FOA growth, OD615, 2 d; at 10 µM; stronger effect = higher value; strain carries analog-sensitive mutant Cbk1 kinase.
The nature of assay [15]: RAM signaling pathway blockade in yeast – S. cerevisiae, Pdr1DBD-CYC8 efflux-inhibited sensitized strain, primary screen (AID 1298;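 active = RAM network inhibition above 8.4% in each of two replicates, 3 SD over the compound average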;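 note: 0% = DMSO untreated cells without growth and 100% = 10 µM 1-NA-PP1 full growth; higher means more yeast growth rescued from 5-FOA killing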). Particulars: S. cerevisiae cbk1-as DSE1-URA3 strain, 5-FOA growth OD615, 2 d; at 50 µM; stronger effect = higher value.
Where [16] appears, read: H69AR cells + 2 uM doxorubicin, measured here: viability with 2 uM doxorubicin, stronger effect = lower value.
Setting [17] is: H69AR cells, compound alone cytotoxicity.

The structures appear in SMILES notation. Results filed as inconclusive are left out. Active and inactive are the calls of the source.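 Rule for the calls, unless noted: active = viability increase at or above a cutoff of the median across tested compounds plus 3 SD (cut at about 8.5% in these data, passing the limit was not always enough); inconclusive = some gains above the cutoff, reason not given; inactive = the rest.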

A word on the viability: it is a read-out of living cells in per cent, often relative to untreated cells. For orientation: inhibition means the change of the read-out against control, counted positive when it falls.

Sequence of Receptor tyrosine-protein kinase erbB-2 (Homo sapiens) (P04626 whole entry, looked up): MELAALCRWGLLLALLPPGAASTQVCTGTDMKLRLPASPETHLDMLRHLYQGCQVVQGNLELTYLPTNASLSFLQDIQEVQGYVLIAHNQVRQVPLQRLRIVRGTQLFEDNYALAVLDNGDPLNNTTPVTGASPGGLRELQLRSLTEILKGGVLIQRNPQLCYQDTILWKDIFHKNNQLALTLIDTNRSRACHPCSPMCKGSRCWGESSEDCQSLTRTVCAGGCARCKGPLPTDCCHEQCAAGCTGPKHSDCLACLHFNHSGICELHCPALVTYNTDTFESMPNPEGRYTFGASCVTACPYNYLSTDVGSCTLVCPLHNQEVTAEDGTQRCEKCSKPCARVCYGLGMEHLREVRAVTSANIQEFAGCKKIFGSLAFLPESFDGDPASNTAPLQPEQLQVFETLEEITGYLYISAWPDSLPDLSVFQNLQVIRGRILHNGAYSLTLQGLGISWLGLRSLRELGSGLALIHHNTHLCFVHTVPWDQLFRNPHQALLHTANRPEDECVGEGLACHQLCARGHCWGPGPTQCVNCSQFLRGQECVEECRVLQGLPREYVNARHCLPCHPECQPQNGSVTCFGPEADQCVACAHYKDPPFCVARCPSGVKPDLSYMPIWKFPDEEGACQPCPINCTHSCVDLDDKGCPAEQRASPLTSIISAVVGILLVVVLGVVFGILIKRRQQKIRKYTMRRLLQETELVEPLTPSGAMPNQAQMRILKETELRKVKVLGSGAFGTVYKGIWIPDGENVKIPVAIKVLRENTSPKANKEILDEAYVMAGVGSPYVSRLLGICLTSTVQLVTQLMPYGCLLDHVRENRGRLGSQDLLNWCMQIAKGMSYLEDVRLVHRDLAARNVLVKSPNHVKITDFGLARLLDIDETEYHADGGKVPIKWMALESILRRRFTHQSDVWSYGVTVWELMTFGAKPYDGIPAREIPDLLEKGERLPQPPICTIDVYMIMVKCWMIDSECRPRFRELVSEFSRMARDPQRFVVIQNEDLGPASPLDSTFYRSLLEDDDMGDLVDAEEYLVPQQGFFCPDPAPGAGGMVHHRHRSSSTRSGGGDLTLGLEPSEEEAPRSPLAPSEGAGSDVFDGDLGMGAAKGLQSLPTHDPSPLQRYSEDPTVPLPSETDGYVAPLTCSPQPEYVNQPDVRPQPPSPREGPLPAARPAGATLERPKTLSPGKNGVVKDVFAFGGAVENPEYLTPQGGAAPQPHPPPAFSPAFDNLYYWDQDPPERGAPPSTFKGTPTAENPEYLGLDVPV

Take `COc1ccccc1CNC(=O)CCn1c(=O)[nH]c2ccsc2c1=O`: the viability in [1] was 97.5%; in assay [3] it was 97.5% (inactive); in assay [4], 114% (inactive); in assay [5], 93.9% (inactive); in [6] (setting [16]) it was 88.9%; in assay [6] (setting [17]) it was 93.9%. Besides, the viability was 101% (inactive) in [12] and 99.4% (inactive) in [13]. The Her2 level in [2] is 102% (inactive). For the same compound, the differential viability (reversal) in [6] (H69AR cells + 2 uM doxorubicin) was 4.96% (inactive). Further, the inhibition is -7.97% (inactive) in [7], 2.17% (inactive) in assay [8] and 1.01% (inactive) in assay [14]. Also, the growth inhibition is -21% (inactive) in assay [9] and -14.4% (inactive) in assay [10]. Also, the viability increase in assay [11] is -0.23% (inactive). For the same compound, the RAM network inhibition in [15] is 4.41% (inactive).
For the compound `CCOC(=O)c1cccc(NC2c3ccccc3C(=O)N2Cc2ccco2)c1` (stereo not given), the viability in assay [1] was 98.5%; in [3] it was 98.5% (inactive); in assay [4], 76.2% (inactive); in [5], 82.1% (inactive); in assay [6] (setting [16]), 88.4%; in assay [6] (setting [17]), 82.1%. Besides, the results for the viability in [12] and in [13] were 64.7% (inactive) and 74.6% (inactive), respectively. Besides, the Her2 level in assay [2] is 98% (inactive). Also, in assay [6] (H69AR cells + 2 uM doxorubicin), the differential viability (reversal) was -6.29% (inactive). The inhibition in [7] was -3.6% (inactive); in [8], -0.83% (inactive); in assay [14], 2.4% (inactive). Moreover, the growth inhibition is 2.55% (inactive) in assay [9] and 1.38% (inactive) in assay [10]. The viability increase in [11] is -5.15% (inactive). The RAM network inhibition in assay [15] was 8.31% (inactive).
`COc1ccc(NC(=O)c2cc(C3CC3)on2)c(OC)c1`: the viability in assay [1] is 96.5%; in [3] it was 96.5% (inactive); in assay [4], 86.7% (inactive); in [5], 91.2% (inactive); in assay [6] (setting [16]) it was 99.1%; in [6] (setting [17]), 91.2%. Further, the values for the viability in assay [12] and in [13] were 101% (inactive) and 92.2% (inactive), respectively. In addition, in assay [2], the Her2 level is 91.5% (inactive). In assay [6] (H69AR cells + 2 uM doxorubicin), the differential viability (reversal) was -7.87% (inactive). In addition, the results for the inhibition in assay [7], in assay [8] and in [14] were 0% (inactive), 1.17% (inactive) and -0.14% (inactive), respectively. Besides, the growth inhibition in [9] is 4.41% (inactive); in [10], 9.96% (inactive). In addition, the viability increase in assay [11] was -1.92% (inactive). Further, the RAM network inhibition in [15] is 4.64% (inactive).
For the compound `CC(Sc1nc(-c2ccccc2)cc(C(F)(F)F)n1)C(=O)N1CCCC1` (stereo not given), the viability in [1] is 84.5%; in [3], 84.5% (inactive); in assay [4], 89.7% (inactive); in assay [5], 88.8% (inactive); in [6] (setting [16]), 97.3%; in assay [6] (setting [17]), 88.8%. The results for the viability in [12] and in assay [13] were 89.2% (inactive) and 84% (inactive), respectively. Further, the Her2 level in assay [2] was 94.5% (inactive). Besides, in assay [6] (H69AR cells + 2 uM doxorubicin), the differential viability (reversal) is -8.49% (inactive). Also, the inhibition in [7] is -4.13% (inactive); in assay [8], -3.61% (inactive); in [14] it was 0.895% (inactive). The figures for the growth inhibition in assay [9] and in assay [10] were -2% (inactive) and -21.7% (inactive), respectively. Further, the viability increase in [11] was -2.25% (inactive). For the same compound, in assay [15], the RAM network inhibition was 1% (inactive).
Regarding `CSCCC(N=CC1=C(O)CC(C)(C)CC1=O)C(=O)O` (stereo not given), the viability was 100% in assay [1]; 100% (inactive) in [3]; 99.4% (inactive) in assay [4]; 87.2% (inactive) in assay [5]; 89.3% in assay [6] (setting [16]); 87.2% in assay [6] (setting [17]). Moreover, the viability was 93.9% (inactive) in assay [12] and 99.9% (inactive) in assay [13]. In addition, in assay [2], the Her2 level is 139% (inactive). For the same compound, the differential viability (reversal) in assay [6] (H69AR cells + 2 uM doxorubicin) is -2.07% (inactive). The inhibition in assay [7] is -3.21% (inactive); in assay [8], -6% (inactive); in [14] it was 0.65% (inactive). The values for the growth inhibition in [9] and in [10] were 1.4% (inactive) and 1.57% (inactive), respectively. In [11], the viability increase is 0.34% (inactive). The RAM network inhibition in [15] is 4.91% (inactive).

For the origin of these results see PubChem BioAssay.
